Compound activity deposited in PubChem by National Center for Advancing Translational Sciences (NCATS).
Sampled rows, rich in hits. Any-hit rate of the full collection: about 6.5%.
Lassa entry inh: blocks Lassa virus binding to or entry into cells; Lassa virus pseudotype entry inhibition, cell reporter; Potency, µM (doses to about 37.9 µM), without a hit: top-dose activity change, negative = inhibition, hits mostly inhibitors; actives 1.2% (n = 300,000); calls by dose curve; tested in HEK293 cells; note: potency is the fitted concentration of half-maximal effect; nearly all actives have a fitted effect of over 50% in size
Vaccinia mCherry: vaccinia inhibition (mCherry reporter). Potency, µM (top dose mostly 36.5 µM), for inactives: top-dose activity change, negative = inhibition, usual class: inhibitors. Vaccinia virus mCherry reporter infection, fluorescence. actives 0.63% (n = 310,000); calls by dose curve; tested in A549 cells; note: potency is the fitted concentration of half-maximal effect; nearly all actives have a fitted effect of over 35% in size
HCMV antiviral: blocks human cytomegalovirus replication; HFF cells, HCMV-luciferase reporter, 72 h; hits give low values; activity change, negative = inhibition, % at 57.5 µM; actives 4.5% (n = 410,000); in the data active = activity change below about -60%; inconclusive = no clear call, values can overlap the other calls; inactive = above about -39%
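Human foreskin fibroblasts infected with luciferase-reporter HCMV at MOI 1 PFU/cell, compounds at two doses. Luciferase measured 72 h post infection; normalized to buffer-only basal and Salinomycin (10uM) controls.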
Vaccinia Venus: vaccinia inhibition (Venus reporter). Vaccinia virus Venus reporter expression, fluorescence. Potency, µM (series often up to 36.5 µM), without a hit: at the top dose activity change, negative = inhibition, usual class: inhibitors. actives 0.46% (n = 330,000); calls by dose curve; tested in A549 cells; note: potency is the fitted concentration of half-maximal effect; nearly all actives have a fitted effect of over 30% in size
MARV entry inh: blocks Marburg virus binding to or entry into cells. AID 540276. actives 1.8% (n = 300,000). Potency, µM (titrated, usually from 37.8 µM), for inactives: at the top dose activity change, negative = inhibition, actives largely listed as inhibitors. Marburg virus pseudotyped entry inhibition, cell reporter; calls by dose curve; tested in HEK293 cells; note: potency is the fitted concentration of half-maximal effect
FMDV inh: antivirals against foot and mouth disease virus; FMDV antiviral cell-based qHTS; actives 1.2% (n = 410,000); AID 1159524; Potency, µM (highest dose often 57.9 µM), inactives show at the top dose activity change, negative = inhibition, actives largely listed as inhibitors; calls by dose curve; tested in HEK293T cells; note: read-out not given here; potency is the fitted concentration of half-maximal effect; nearly all actives have a fitted effect of over 45% in size
The depositor's hits bear a star; i = inactive; ? = inconclusive; nt = not tested or not shown; ! = not confirmed by another sample; [ ] = another dose, or the depositor's remark. % is set by controls: 0 for no effect and ±100 for the full control effect.

SMILES	Lassa entry inh	Vaccinia mCherry	HCMV antiviral	Vaccinia Venus	MARV entry inh	FMDV inh
COc1ccc(-n2nc3c(N4CCC(C(=O)NCCc5ccccc5C)CC4)nnc(C)c3c2C)cc1	-15%[46.1 µM]	-1%	nt	-23%	?	-28%
CCCN1CCc2c(sc(NC(=O)c3ccc(S(=O)(=O)N4CCN(C(=O)OCC)CC4)cc3)c2C(N)=O)C1	nt	nt	-3	nt	nt	-23%
COc1ccccc1CNc1cc(-c2ccccc2)nc2nncn12	-5%[46.1 µM]	-20%	-87*	-8%	?	-16%
CCc1ccc(NC(=O)CCc2ccc(CC)o2)cc1	6%[46.1 µM]	i	13	-9%	0%[46.1 µM]	13%
Cc1ccccc1C(=O)Nc1cccc(NC(=O)c2ccc(-c3ccc(Br)cc3)o2)c1	?	nt	-96*	-21%	?	?
Cc1ccc(CSc2nc3cccnc3n2Cc2ccc(C(=O)NC3CCCCC3)cc2)cc1	4%[46.1 µM]	?	20	11µM*	nt	23%
COc1cccc(N=C(N)N=C(N)N)c1	nt	nt	4	nt	nt	-17%
COc1ccc(S[C@]2(c3nc(C)no3)CC(=O)N(c3ccc(Cl)cc3)[C@@H]2c2ccc(OC)cc2)cc1	nt	nt	9	nt	nt	nt
O=C(CNc1cccc([N+](=O)[O-])c1)N/N=C/c1ccc([N+](=O)[O-])o1	?	?	-66*	?	?	11%
CCN(CC)CCn1c(=N)n(CCOc2ccccc2Cl)c2ccccc21	?	?	-99*	?	?	?
CCc1cc(C(=O)NC2CCCc3c2cnn3-c2cccc(C)c2C)n(C)n1 (configuration not stated)	?	-27%	-86*	-13%	?	28µM*
Cc1cc(C(=O)NC2CCCc3c2cnn3-c2ccc(C)c(C)c2)n(C)n1 (configuration not stated)	nt	nt	-99*	nt	nt	?
CC(=O)c1ccc(N2CCN(C(=O)c3cc(-c4cccnc4)nc4ccc(Br)cc34)CC2)cc1	?	1%	-24	1%	?	5%
Cc1cc(C)cc(NC(=O)c2cc(S(=O)(=O)NCCC3=CCCCC3)ccc2F)c1	19%[46.1 µM]	-6%	-14	12%	nt	3%
NC(=O)/C=C\C(=O)Nc1cccc(C(F)(F)F)c1	?	?	-39	-18%	9.2µM*	nt
O=c1sc2ccccc2c(N2CCOCC2)c1[N+](=O)[O-]	6%	i	7	-8%	3%	5%
Cc1ccc(CN(Cc2cccn2-c2nnc(N3CCCC3=O)s2)C(=O)Nc2ccccc2Cl)cc1	nt	-15%	-14	-12%	-14%[46.1 µM]	-11%
CCn1c(-c2cccc(OC)c2)nc2cc(NC(C)=O)cc(C(=O)N(C)CC3COCCO3)c21 (configuration not stated)	nt	-3%	nt	0%	nt	2%
CCC(Sc1nc2ccsc2c(=O)n1Cc1ccc(C(=O)O)cc1)C(=O)Nc1cc(Cl)ccc1C (configuration not stated)	nt	-3%	-95*	-5%	nt	-6%
CCn1c(=O)c2cc(C(=O)NCCCN3CCC(C)CC3)sc2c2ccccc21	?	-24%	-76*	-22%	?	-7%
CCn1cc([N+](=O)[O-])c(C(=O)Nc2ccc(Cn3nc(C)cc3C)cc2)n1	?	nt	-17	nt	?	-2%
CCC(C)(C)c1ccc(Oc2ccc(N)cc2)cc1	?	-18%	-91*	?	4µM*	1.1µM*
Cc1ccc(CNC(=O)CCCc2ccccc2)cc1	nt	-11%	7	-2%	11%[46.1 µM]	21%
C[C@@H]1C[C@H](Nc2ccccc2)c2ccccc2N1C(=O)c1cccnc1	?	nt	-20	?	10µM*	?
CCc1cc(SC#N)cc(C)c1N	nt	nt	-13	nt	nt	-16%
SMILES	Lassa entry inh	Vaccinia mCherry	HCMV antiviral	Vaccinia Venus	MARV entry inh	FMDV inh
O=c1c(-c2cc(-c3ccccc3)nc3c2COc2ccc(Cl)cc2-3)coc2ccc(F)cc12	20%[46.1 µM]	-4%	17	0%	4%[46.1 µM]	-3%
COc1cc(-c2cc(C)c3c(OC)ccc(OC)c3n2)cc2c1OCCN(C(=O)CCn1ccc(C)n1)C2	nt	-12%	nt	-2%	nt	-13%
O=C(Nc1csc([N+](=O)[O-])c1)Nc1ccccc1Cl	-8%	i[7.34 µM]	-67*	0%[7.34 µM]	?	-3%
Cc1ccsc1C(=O)NNC(=O)c1csc(N2CCOCC2)n1	0%	-10%	-5	-6%	16%	-11%
CCOC(=O)c1ccccc1NC(=O)c1cnc(N2CCOCC2)c2ccccc12	?	-17%	7	-11%	nt	0%
O=C1C(Cl)=C(NCCc2ccccc2)C(=O)c2ccccc21	?	-23%	-64*	25%	?	-17%
Cc1cc(N2CCCCCC2)nc(-c2ccccc2O)n1	?	nt	46	-27%	?	-22%
COc1ccc2c(c1)[C@@H](NC(=O)OCc1ccccc1)[C@H](C)[C@@H](c1ccccc1)N2Cc1ccccn1	nt	nt	-27	nt	nt	nt
CCOC(=O)C1=C(C)NC(C)=C(C(=O)OC)C1c1cccc([N+](=O)[O-])c1 (configuration not stated)	?	-6%	?	-20%	2.5µM*!	-24%
CC1CCCCC1NC(=S)Nc1ccc(SC(F)F)cc1 (configuration not stated)	?	nt	-100*	?	-17%	-9%
O=C1NN(c2ccccc2)C(=O)/C1=C\c1cccn1-c1ccc(Cl)c([N+](=O)[O-])c1	?	i	22	-3%	11µM*	?
c1ccc(-c2ccccc2OCCCCN2CCCCCC2)cc1	nt	-17%	-77*	-26%	nt	-14%
O=C(c1ccc2oc(CCCc3ccccc3)nc2c1)N1CCCC(CCCO)C1 (configuration not stated)	nt	nt	-61*	nt	nt	-16%
Oc1ccc(C[C@@H]2CNCCN2CCC23CC4CC(CC(C4)C2)C3)cc1	nt	-11%	-87*	-26%	nt	?
CC1CCN(CC(O)COC2CC(C)CCC2C(C)C)CC1 (configuration not stated)	nt	nt	?	nt	nt	-24%
O=C(C[n+]1cc(-c2ccccc2)n2c1CCCCC2)c1ccc(Br)cc1	-12%	-3%	-6	-13%	-25%	?
O=C(O)c1ccc(N2C(=O)/C(=C/c3ccc(-c4ccc([N+](=O)[O-])cc4)o3)C=C2c2ccccc2)cc1	-5%[46.1 µM]	-7%	nt	177%	-15%[46.1 µM]	16µM*
CCOC(=O)Cc1c(Sc2ccccc2)c2cc(C)ccc2n1C	-1%	-10%	-60*	0%	?	0%
COC(=O)c1ccc(CN(Cc2ccc(OC)c(OC)c2)S(=O)(=O)c2ccc(F)c(C(=O)Nc3cc(C)ccc3C)c2)cc1	15%[46.1 µM]	-13%	-26	-7%	nt	-3%
CCCN(C/C=C\I)[C@@H]1CCc2ccc(O)cc2C1	nt	nt	nt	nt	nt	-17%
COc1ccc(NC(=O)c2cccc3c2C(=O)c2ccc(-c4ccc(F)cc4OCc4ccccc4)cc2S3(=O)=O)cc1	nt	-17%	-64*	?	nt	-2%
O=C(OCc1cc(=O)n2nc(-c3cccs3)sc2n1)c1ccc(Cl)cc1	?	-12%	5	-4%	nt	-10%
